Compounds with a hit are over-represented: about 4.1% of the library has one in this group of screens.
tim23-1 inh = growth inhibitors of tim23-1 mutant yeast | S. cerevisiae tim23-1 growth, BacTiter-Glo luminescence, 24 h | AID 463212 | 1.3% of 330,000 active | inhibition, % at 20 µM;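 active = growth inhibition of the mutant yeast at or above 50%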;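 note: temperature-sensitive mutant grown at 25 °C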
NLRP3 yeast inh = NALP3 inhibition in yeast. Yeast reconstituted NLRP3/ASC/caspase-1, beta-gal luminescence, 24 h. inhibition, % at 10 µM. 0.39% of 330,000 active;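 active = inhibition of 50% or more; inactive = inhibition below 50%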
tim10-1 inh = inhibits growth of tim10-1 mutant yeast; S. cerevisiae tim10-1 ts strain growth, BacTiter-Glo, 24 h; inhibition, % at 20 µM; 2.2% of 330,000 active;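 active = inhibition of at least 40%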;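 note: mutant grown at 25 °C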
PfHsp90 yeast 2 = reduces growth (ATP signal) of yeast expressing P. falciparum Hsp90; inhibition, % at 9.4 µM; S. cerevisiae expressing PfHsp90, BacTiter-Glo ATP, 48 h; yeast lacking PDR1 and PDR3 efflux regulators; 0.32% of 310,000 active; AID 504621;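 active = every replicate shows inhibition above about 80%, whatever the replicate mean, limit read from the data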
NALP1 yeast inh = blocks the NALP1 inflammasome reconstituted in yeast; S. cerevisiae NALP1/ASC/caspase-1 growth, X-gal OD620, 72 h; inhibition, % at 10 µM; 0.61% of 280,000 active; AID 2071; in the data active = inhibition mostly above about 24%, no sharp cut-off; inactive = mostly below about 32%
TIM10 inh = inhibits growth of TIM10 yeast strain. S. cerevisiae TIM10 strain growth, BacTiter-Glo luminescence, 24 h. inhibition, % at 10 µM. 1.4% of 330,000 active. AID 463195;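 active = inhibition of 40% or more at the single tested concentration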;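 note: wild-type TIM10 isogenic control strain grown at permissive 25 °C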
tim10-1 confirm = confirmation of tim10-1 mutant yeast growth inhibitors | shares compounds with tim10-1 inh | S. cerevisiae tim10-1 ts strain growth, BacTiter-Glo, 24 h | inhibition, % at 20 µM | 56% of 7,400 active;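 active = inhibition of yeast growth at or above a set limit in either of two repeat tests at 20 µM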;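 note: tim10-1 mutant grown at permissive 25 °C to find synthetic lethal compounds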
tim10 confirm = TIM10 yeast growth inhibition, confirmed; shares compounds with TIM10 inh; S. cerevisiae tim10 strain growth, BacTiter-Glo luminescence, 24 h; inhibition, % at 10 µM; 63% of 4,600 active;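 active = inhibition of yeast growth at or above a set limit in either of two replicates at 10 µM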; note: this counterscreen used the strain with wild-type TIM10
Hits are given with their value.

`O=C(/C=C/c1cccc([N+](=O)[O-])c1)n1cnc2ccccc21` gave tim23-1 inh inactive, NLRP3 yeast inh inactive, tim10-1 inh 46.2, PfHsp90 yeast 2 inactive, NALP1 yeast inh inactive, TIM10 inh 45.1, tim10-1 confirm 42.9 and tim10 confirm 38.8.
Cc1cc(Cl)ccc1OCC(=O)NC(=S)Nc1ccc(Cl)cn1 was read as tim23-1 inh inactive, NLRP3 yeast inh inactive, tim10-1 inh inactive, PfHsp90 yeast 2 inactive, NALP1 yeast inh inactive and TIM10 inh inactive.
For Cc1cccc(NC(=S)N/N=C2/CCCCc3ccccc32)c1 the results were tim23-1 inh inactive, NLRP3 yeast inh inactive, tim10-1 inh 51.0, PfHsp90 yeast 2 inactive, NALP1 yeast inh inactive, TIM10 inh 47.1, tim10-1 confirm 37.4 and tim10 confirm inactive.
For CCN(C[C@H]1N[C@@](C)(C(=O)OC)[C@H]2C(=O)N(C)C(=O)[C@@H]12)C(=O)COC the results were tim23-1 inh inactive, NLRP3 yeast inh inactive, tim10-1 inh inactive, PfHsp90 yeast 2 inactive and TIM10 inh inactive.
`CCOC(=O)C1CCN(S(=O)(=O)c2cccc(-c3cn4cccc(C)c4n3)c2)CC1` gave tim23-1 inh inactive, NLRP3 yeast inh inactive, tim10-1 inh 54.9, PfHsp90 yeast 2 inactive, NALP1 yeast inh inactive, TIM10 inh 49.9, tim10-1 confirm inactive and tim10 confirm inactive.
For S=C(NCc1cccs1)Nc1ccccc1Cl the results were tim23-1 inh inactive, NLRP3 yeast inh inactive, tim10-1 inh inactive, PfHsp90 yeast 2 inactive, NALP1 yeast inh inactive and TIM10 inh inactive.
CC(C)CSc1nc(N2CCOCC2)c2c(c1C#N)CC(C)(C)SC2 was read as tim23-1 inh inactive, NLRP3 yeast inh inactive, tim10-1 inh inactive, PfHsp90 yeast 2 inactive, NALP1 yeast inh inactive and TIM10 inh inactive.
`COC(=O)[C@@]12CCCN1[C@H](c1ccc(-c3ccc4c(c3)OCO4)cc1)[C@H]1C(=O)N(C)C(=O)[C@H]12` gave tim23-1 inh inactive, NLRP3 yeast inh inactive, tim10-1 inh inactive, PfHsp90 yeast 2 inactive and TIM10 inh inactive.
For C/C(=N/NC(=S)Nc1cccc(C)c1)c1cccc([N+](=O)[O-])c1 the results were tim23-1 inh inactive, NLRP3 yeast inh inactive, tim10-1 inh 51.9, PfHsp90 yeast 2 inactive, NALP1 yeast inh inactive, TIM10 inh 49.4, tim10-1 confirm 42.8 and tim10 confirm 40.6.
COc1ccc(N2CCN(C(=O)c3ccc(Br)cc3)CC2)c([N+](=O)[O-])c1 was read as tim23-1 inh inactive, NLRP3 yeast inh inactive, tim10-1 inh 54.2, PfHsp90 yeast 2 104.8, NALP1 yeast inh inactive, TIM10 inh 52.6, tim10-1 confirm 47.9 and tim10 confirm 63.2.
Screening CCc1cccc(NC(=O)c2sc3nc4n(c(=O)c3c2C)CCC4)c1 returned tim23-1 inh inactive, NLRP3 yeast inh inactive, tim10-1 inh inactive, PfHsp90 yeast 2 inactive, NALP1 yeast inh inactive and TIM10 inh inactive.
Screening COc1cccc(NC(=S)NN=C2CCCCCC2)c1 returned tim23-1 inh inactive, NLRP3 yeast inh inactive, tim10-1 inh 44.9, PfHsp90 yeast 2 inactive, NALP1 yeast inh inactive, TIM10 inh 41.0, tim10-1 confirm 36.5 and tim10 confirm inactive.
CC(C)(C)c1ccc(S(=O)(=O)N2CCC(NC(=O)c3ccco3)CC2)cc1 was read as tim23-1 inh inactive, NLRP3 yeast inh inactive, tim10-1 inh inactive, PfHsp90 yeast 2 inactive, NALP1 yeast inh inactive and TIM10 inh inactive.
`O=C(Nc1ccc(S(=O)(=O)N2CCOCC2)cc1)C1CCN(S(=O)(=O)c2ccc(F)cc2)CC1` gave tim23-1 inh inactive, NLRP3 yeast inh inactive, tim10-1 inh inactive and TIM10 inh inactive.
Screening C/C(=N\NC(=S)NCC(C)(C)C)c1cc(F)cc(F)c1O returned tim23-1 inh inactive, NLRP3 yeast inh inactive, tim10-1 inh 41.8, PfHsp90 yeast 2 inactive, NALP1 yeast inh inactive, TIM10 inh 44.0, tim10-1 confirm 41.0 and tim10 confirm 60.0.
Screening O=C(Nc1cccc(S(=O)(=O)N2CCCCC2)c1)Nc1ccc(Cl)cc1Cl returned tim23-1 inh inactive, NLRP3 yeast inh inactive, tim10-1 inh 44.3, PfHsp90 yeast 2 inactive, TIM10 inh 45.6, tim10-1 confirm inactive and tim10 confirm 39.0.
CCOc1ccc(S(=O)(=O)N2CCN(CN3C(=O)CC4(CCCC4)C3=O)CC2)cc1 was read as tim23-1 inh inactive, NLRP3 yeast inh inactive, tim10-1 inh inactive, PfHsp90 yeast 2 inactive and TIM10 inh inactive.
Screening COc1ccc(CNC(=S)NCc2ccc(OC(C)C)cc2)cc1 returned tim23-1 inh inactive, NLRP3 yeast inh inactive, tim10-1 inh inactive, PfHsp90 yeast 2 inactive, NALP1 yeast inh inactive and TIM10 inh inactive.
`COc1ccc(/C=N/NC(=O)c2ccoc2C)cc1COc1c(C)cccc1C` gave tim23-1 inh inactive, NLRP3 yeast inh inactive, tim10-1 inh 40.5, PfHsp90 yeast 2 inactive, NALP1 yeast inh inactive, TIM10 inh 42.4, tim10-1 confirm 29.8 and tim10 confirm inactive.
`NNc1nc2c(-c3ccc(F)cc3)nnn2c2ccccc12` gave tim23-1 inh inactive, NLRP3 yeast inh inactive, tim10-1 inh 46.0, PfHsp90 yeast 2 inactive, NALP1 yeast inh inactive, TIM10 inh 74.2, tim10-1 confirm 55.5 and tim10 confirm 72.9.
CC1(C)C(=O)C2(CCCCC2)C(=O)OC1c1ccc(O)cc1 (centres undefined) was read as tim23-1 inh inactive, NLRP3 yeast inh inactive, tim10-1 inh 45.6, PfHsp90 yeast 2 inactive, NALP1 yeast inh inactive, TIM10 inh 43.7, tim10-1 confirm 38.3 and tim10 confirm 42.5.
For O=C(NCc1ccco1)c1csc(Nc2ccccc2Cl)n1 the results were tim23-1 inh inactive, NLRP3 yeast inh inactive, tim10-1 inh 52.3, NALP1 yeast inh inactive, TIM10 inh 42.3, tim10-1 confirm 42.9 and tim10 confirm 29.7.
For C=CCNC(=S)Nc1cccc([N+](=O)[O-])c1 the results were tim23-1 inh inactive, NLRP3 yeast inh inactive, tim10-1 inh inactive, PfHsp90 yeast 2 inactive, NALP1 yeast inh inactive and TIM10 inh inactive.
Screening CC/C(=N\NC(=S)Nc1cccc(C)c1)c1ccccc1 returned tim23-1 inh inactive, NLRP3 yeast inh inactive, tim10-1 inh 59.9, PfHsp90 yeast 2 inactive, NALP1 yeast inh inactive, TIM10 inh 47.6, tim10-1 confirm 38.7 and tim10 confirm 53.5.
`Oc1cccnc1SCc1ccccc1` gave tim23-1 inh inactive, NLRP3 yeast inh inactive, tim10-1 inh inactive, PfHsp90 yeast 2 inactive and TIM10 inh inactive.
COc1cccc(NS(=O)(=O)CC23CCC(CC2=O)C3(C)C)c1 (centres undefined) was read as tim23-1 inh inactive, NLRP3 yeast inh inactive, tim10-1 inh inactive, PfHsp90 yeast 2 inactive, NALP1 yeast inh inactive and TIM10 inh inactive.
